According to ChEMBL document CHEMBL3988442, “University of Dundee, Small-Polar-MMV Screening Library” (2021):
Among all 69,000 compounds or so, about 950 (1.4%) showed an effect of 50% or more. This is one part of a sample in which strong results are shown more often than they occur.

What follows are compounds tested on Mycobacterium tuberculosis (assay: Cornell M. t heat shock assay; also: in the data most compounds retested in dose-response had high values).
Assay type: functional, organism-based
Set-up: dose or concentration left out as unconfirmed

| Structure (SMILES) | Percent Effect [%] |
| --- | --- |
| Cc1cccc(CN2C[C@@H]3COC[C@]3(COc3cccnc3)C2)n1.O=C(O)C(F)(F)F.O=C(O)C(F)(F)F.O=C(O)C(F)(F)F | -8.53 |
| C[C@H]1CN(C(=O)c2ccoc2)C[C@@]12CCN(CCN(C)C)C2=O.O=C(O)C(F)(F)F | -17.94 |
| CCCc1nc(NCCOC)c2c(n1)c(C)nn2CC | -17.61 |
| CCCn1ncc(-c2ccnc(NC3CCSC3)n2)c1C (stereo not given) | -0.2299 |
| Cc1oncc1C(=O)N[C@@H]1CN(Cc2ccoc2)C[C@@H]2CCCO[C@@H]21.O=C(O)C(F)(F)F | 44.61 |
| COc1nc2cc(C)ccc2cc1CN(C)Cc1cc(C)[nH]n1.O=C(O)CC(O)(CC(=O)O)C(=O)O | -1.641 |
| O=C(C1NCCc2[nH]cnc21)N1CCC2(CC1)CNc1ccccc12 (stereo not given) | 80.65 |
| Cc1ccc(Cl)cc1N1CCC(CNC(=O)CCn2ccnn2)C1 (stereo not given) | 62.44 |
| CN(C)C(=O)CO[C@@H]1CC[C@H]2[C@H]1OCCN2c1ncc(F)cn1.O=C(O)C(F)(F)F | 7.03 |
| O=C(O)C(F)(F)F.O=C(c1ccc2ccccc2n1)N1CCC2(CCN2c2ncccn2)C1 (stereo not given) | -9.605 |
| c1cnn(CCNCc2csc(-c3ccc4c(c3)OCO4)n2)c1 | 65.17 |
| Cc1nc2ccccc2nc1CN(C)CC1CCCN1c1cccnn1 (stereo not given) | 18.99 |
| COc1ccc(CNC(=O)N2CCN(CC(O)C3CC3)CC2)cc1.Cl (stereo not given) | 14.41 |
| O=C(O)C(F)(F)F.O=C1NCCN(CC2CC2)C12CCN(Cc1ccccc1)CC2 | -29.41 |
| COc1cccc([C@@H]2N[C@H](c3nccs3)Cc3ccsc32)c1OC | 50.14 |
| CCCNC(=O)c1cc2c(s1)CCN2C(=O)CN(C)C.O=C(O)C(F)(F)F | 1.454 |
| Cc1cc2c(=O)n3c(nc2s1)CCN(Cc1c[nH]cn1)CC3.Cl | -21.28 |
| CC(C)c1nnc2n1CCN(Cc1csc(-c3cnn(C)c3)n1)C2 | 2.86 |

| Structure (SMILES) | Percent Effect [%] |
| --- | --- |
| COCCN1C[C@H]2CC[C@@H]1CN(CC(=O)Nc1ccn(C)n1)C2 | -13.49 |
| CN1CC2(CCN(CC3CC3)CC2)COc2ccccc2S1(=O)=O.O=C(O)C(F)(F)F | -26.67 |
| COCC(=O)N1CCCC1c1ccnc(Nc2cnccn2)n1 (stereo not given) | -1.39 |
| Cn1cc(C(=O)NCc2cn3c(n2)CN(CC2CCOC2)CC3)cn1.O=C(O)C(F)(F)F.O=C(O)C(F)(F)F (stereo not given) | -28.66 |
| O=C(O)C(F)(F)F.c1ccc(CN2CCc3ncnc(C4CC4)c3CC2)cc1 | -16.81 |
| CC(=O)N1CCN(c2cncc(C3CCNCC3)n2)CC1.Cl | -8.785 |
| Cc1ccc(N2C[C@@H]3OCCN(CC4CC4)[C@@H]3C2)nn1.O=C(O)C(F)(F)F | 21.44 |
| CN(C)C(=O)N1CCN(Cc2cnn(C)c2)CC2(CNC(=O)C2)C1.O=C(O)C(F)(F)F (stereo not given) | 0.6854 |
| CCOC(=O)Cc1csc(NC(=O)c2cc(=O)c(OC)c[nH]2)n1 | 26.29 |
| Br.Cc1ccc(N(CC(=O)c2ccc(Br)cc2)C2=NCCCCC2)cc1 | 103.6 |
| Cc1ccc(CNCc2cccc3cn[nH]c23)c(OC2CCOC2)c1 (stereo not given) | 3.326 |
| FC1(F)CCN(Cc2cccnc2)CC12CCN(c1ccccc1)C2.O=C(O)C(F)(F)F.O=C(O)C(F)(F)F.O=C(O)C(F)(F)F (stereo not given) | 107.1 |
| CN1C(=O)CC(c2cnn(C)c2)C12CCN(C(=O)c1ccncc1)CC2.O=C(O)C(F)(F)F (stereo not given) | -21.56 |
| CCn1ccc(-c2cc(NCCCOc3cccc(C)c3)nc(C)n2)n1 | 104.2 |
| CCN(CC)c1nc(Nc2cccc(C(=O)O)c2)nc2ccccc12 | -2.465 |
| CCN(CC)CCN1CC[C@H]2OCC[C@@]2(C(=O)N2CCOCC2)C1.O=C(O)C(F)(F)F.O=C(O)C(F)(F)F | 6.776 |
| Cc1cnc(CNC(=O)[C@@]23CCO[C@@H]2CCN(C2CCCC2)C3)cn1.O=C(O)C(F)(F)F | 35.39 |
